USP28 block – human USP28 deubiquitinase inhibition. Q96RU2. purified USP28, Ub-rhodamine cleavage fluorescence, 30 min. inhibition, % at 25 µM. 3% of 47,000 active. AID 1645857
USP30 inh – inhibitors of human USP30 deubiquitinase; purified USP30, Ub-rhodamine cleavage fluorescence; inhibition, % at 25 µM; 5.3% of 47,000 active
Target sequence (Q70CQ3 whole entry, looked up): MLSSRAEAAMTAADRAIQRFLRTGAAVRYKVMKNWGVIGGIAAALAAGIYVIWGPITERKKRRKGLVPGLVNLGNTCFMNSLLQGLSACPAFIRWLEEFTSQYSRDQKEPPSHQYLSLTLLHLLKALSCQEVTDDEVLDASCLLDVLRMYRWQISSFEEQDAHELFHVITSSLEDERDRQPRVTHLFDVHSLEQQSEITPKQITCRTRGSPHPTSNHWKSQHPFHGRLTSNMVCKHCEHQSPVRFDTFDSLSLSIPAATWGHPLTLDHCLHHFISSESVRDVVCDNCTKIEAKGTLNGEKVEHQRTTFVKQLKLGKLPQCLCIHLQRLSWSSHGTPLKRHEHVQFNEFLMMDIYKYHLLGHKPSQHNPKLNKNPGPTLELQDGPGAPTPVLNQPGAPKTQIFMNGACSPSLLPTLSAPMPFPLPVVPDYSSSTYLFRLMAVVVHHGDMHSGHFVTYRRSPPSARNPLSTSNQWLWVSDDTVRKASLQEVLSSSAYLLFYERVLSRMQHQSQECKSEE
USP17 block – human USP17-like deubiquitinase inhibition | A8MUK1 | purified USP17, Ub-rhodamine cleavage fluorescence, 3 h | inhibition, % at 50 µM | 6.5% of 47,000 active | AID 1645855
OTUD3 inh – blocks human OTUD3 ubiquitin-rhodamine cleavage | Q5T2D3 | purified OTUD3, Ub-rhodamine fluorescence, 2 h | 0.7% of 47,000 active | inhibition, % at 25 µM
Of the large screens only hits and unclear results are named; the others gave an inactive call. Hits are enriched below; roughly 11% of the tested compounds scored in any of these assays. Rule as the data show it: active = inhibition above about 30%; inactive = the rest.

Cc1ccc2c(c1)[nH]c1c(N3CCN(C4CCCCC4)CC3)ncnc12	none
COc1ccc(NC(=O)C2=Cc3ccccc3OC2)cc1	USP30 inh 33.6
O=C1CN(C(=O)CC2CCCCC2)C(c2ccccc2)c2cc(Cl)ccc2N1 (stereo not drawn)	USP30 inh 43
O=C(c1cnc2ccccc2n1)N1CCC(S(=O)(=O)c2ccc(-c3ccco3)cc2)CC1	USP17 block 44
O=C(Nc1ccc(CN2CCOCC2)cc1)c1cccc([N+](=O)[O-])c1	none
CCN1CC[C@@]2(C(=O)N3CCCC3)CCN(C(=O)Cc3ccccc3)CC[C@@H]12	none
Cc1nc(-c2cccnc2)nc2c1CC(=O)N2C1CCCC1	none
COc1ccc(-c2cc3nc([C@@H](C)NC(=O)c4ccc5c(c4)OCO5)nn3cn2)cc1	USP28 block 64, USP30 inh 85
Cc1ccc(NC(=O)Cn2c(=O)n(CC(=O)NCc3ccco3)c(=O)c3ccccc32)cc1C	USP28 block 44, USP30 inh 45, USP17 block 63, OTUD3 inh 41
CCOc1ccc(-c2nnc(NC(=O)C3CCN(S(=O)(=O)c4ccc5c(c4)CCC5)CC3)o2)cc1	none
COc1ccc(-c2noc(NCCc3ccccc3)n2)cc1	USP17 block 37
COc1ccc(S(=O)(=O)Nc2nc3ccccc3nc2NCc2ccccc2)cc1	none
COc1ccc(CCNC(=O)CSc2nnc(NC(=O)c3ccccc3OC)s2)cc1OC	USP30 inh 32
O=C1c2ccccc2C2(CCCC2)C(=O)N1Cc1ccccc1	USP17 block 33.2
O=C(Nc1ccccc1)c1ccc(-c2nc(-c3ccc(Cl)cc3)cs2)cc1	none
Cc1ccc(CNc2nc3nc(CN4CCOCC4)cc(=O)n3[nH]2)cc1	none
Cc1ccc(NC(=O)COc2ccccc2-c2noc(-c3cccc(F)c3)n2)cc1	none
CSc1ccc(CNC(=O)Cn2c(=O)[nH]c3c(-c4ccccc4)c[nH]c3c2=O)cc1	none
O=C(Nc1ccc(Cn2cnc(-c3nc(-c4ccccc4)no3)c2)cc1)c1ccccc1F	USP30 inh 32 (no result: USP17 block)
CCOc1ccc(NC(=O)c2cc(-c3ccccc3)c(N3CCOCC3)s2)cc1	USP17 block 53
CCCc1nc2c(sc3nc4c(cc32)COC(C)(C)C4)c(=O)n1CC(=O)Nc1ccccc1C	USP17 block 61.6
Cc1ccc(-n2nc(C(=O)NCc3ccccn3)cc2-c2cccnc2)cc1	none
COc1cc2[nH]c(=O)n(Cc3ccc(C(=O)NCc4ccco4)cc3)c(=O)c2cc1OC	none
COCCCn1c(SCC(=O)Nc2ccccc2C(=O)OC)nc2ccccc2c1=O	USP30 inh 69.7, USP17 block 42.4
CCN1C(=O)COc2ccc(NC(=O)c3ccc(OCc4nonc4C)cc3)cc21	USP28 block 70
Cc1cccc(N2CCN(C(=O)CCn3c(=O)[nH]c4ccccc4c3=O)CC2)c1C	USP30 inh 36, USP17 block 46
Cc1ccc(CNC(=O)c2cccc(N3C(=O)N4CCc5c([nH]c6ccccc56)[C@@]4(C)C3=O)c2)cc1	USP17 block 64
CCC(NC(=O)Cc1c(C)c2c(O)cc(C)cc2oc1=O)C(=O)O (stereo not drawn)	none
O=C(NC1(c2nc(-c3cnccn3)no2)CCCCC1)c1ccco1	none (no result: USP28 block, USP30 inh)
COc1ccccc1NC(=O)NC1CCN(c2ccc(F)cc2)C1=O (stereo not drawn)	none
Cc1nnc(NC(=O)C2CCN(c3ccc(S(N)(=O)=O)cc3[N+](=O)[O-])CC2)o1	USP28 block 66, USP17 block 73, OTUD3 inh 67
O=C(NCC1OCCc2sccc21)c1ccc(Cl)cc1 (stereo not drawn)	none
CSc1ccc(CCNC(=O)CCc2nc3cccnc3n2Cc2ccccc2)cc1	none
Fc1ccc(-c2nnc(-c3ccc(-n4ccnc4)nc3)o2)cc1	none
Cc1ccc(CNc2nc3c(-c4ccc(C)cc4)nnn3c3ccccc23)cc1	none
Cc1ccc2c(c1)NC(CCC(=O)NCCc1ccc(Cl)cc1)=NS2(=O)=O	USP30 inh 59, USP17 block 59
CN(C)S(=O)(=O)c1ccc(C(=O)Nc2sccc2C#N)cc1	none
C/C=C/c1cc2c(c(=O)o1)C(=O)[C@H](O)[C@@H](C)O2	none
COc1ccc(-c2cc(C(=O)N3CCN(c4ccc(N5CCOCC5)nn4)CC3)[nH]n2)cc1	USP28 block 32, USP17 block 38
CCNC(=O)N1CCCC(c2cccc(C(=O)NCc3ccccc3OC)c2)C1 (stereo not drawn)	none
Cc1cc2ccccc2n1CCNS(=O)(=O)c1ccc([N+](=O)[O-])cc1	none
O=c1[nH]c2ccc(S(=O)(=O)Nc3ccc(O)c4ccccc34)cc2[nH]1	USP17 block 63, OTUD3 inh 63
Cc1cc2c(cc(C(=O)NC3CC3)n2C)s1	none
Cc1nc(-c2ccccc2)n(Cc2ccc(F)cc2)c(=O)c1CCO	USP28 block 32.6 (no result: USP17 block)
CC1(C)Cc2c(c(N3CCCC3)nc3sc4c(NCCCN5CCOCC5)ncnc4c23)CO1	none
CC(C)(C)OC(=O)N1CCCC2(Cc3ccccc3CN2)C1 (stereo not drawn)	none
Cc1ccnc2nc(C(=O)N(CCc3ccccc3)c3nc4ccccc4s3)nn12	none
O=C(Nc1cc(C(F)(F)F)cc(C(F)(F)F)c1)c1c(F)cccc1Cl	USP28 block 33, USP30 inh 33
COc1ccc(-c2csc(-c3nnn(-c4cc(OC)cc(OC)c4)c3N)n2)cc1	none
Cc1c(C)n(-c2ccccc2)c2ncn(CC(=O)NCc3ccc(N(C)C)cc3)c(=O)c12	none
CC1(C)Cc2c(c(N3CCOCC3)nc3sc4c(NCCCN5CCOCC5)ncnc4c23)CO1	none
CCCS(=O)(=O)NCc1ccc2[nH]c(C)cc2c1	none (no result: USP28 block, USP30 inh)
O=C(CCCCCn1c(=O)[nH]c2ccccc2c1=O)Nc1ccccc1Br	USP30 inh 34.8
COc1ccc(NC(=O)CSc2nnc(-c3ccc(F)cc3)c3ccccc23)c(OC)c1	USP28 block 38.9
COc1ccc(CC(=O)Nc2cc(-c3cn4cccnc4n3)ccc2C)cc1	USP17 block 37
CCc1nc(CN2CCN(C3CCOCC3)CC(C(N)=O)C2)c(C)[nH]1 (stereo not drawn)	none
Cc1cc(C)c2c(-n3cccc3)c(C(=O)NCCc3ccc(S(N)(=O)=O)cc3)sc2n1	USP28 block 79.7
O=c1c2[nH]c3ccc(F)cc3c2ncn1Cc1cccnc1	USP17 block 41 (no result: USP28 block, USP30 inh)
Cc1ccc(S(=O)(=O)Nc2cc3[nH]c(=O)[nH]c3cc2C)c(C)c1	none
O=C(/C(=C/c1cccs1)c1ccccc1)N1CCN(c2ncc(C(F)(F)F)cc2Cl)CC1	none
Clc1ccccc1Cn1c(/C=C/c2ccccc2)nc2ccccc21	none
CC1CCC2C(C)(C)C(O)CCC2(C)C12Cc1c(cc3c(c1O)CN(CCCCC(=O)O)C3=O)O2 (stereo not drawn)	USP17 block 49
COc1ccc(CNC(=O)CN(C(=O)CCC(=O)Nc2ccccn2)c2ccccc2F)cc1	none
Cc1onc(-c2ccccc2Cl)c1C(=O)Nc1nnc(SCC(=O)Nc2ccccc2F)s1	none
CN(CCc1noc(-c2ccccc2Cl)n1)C(=O)c1ccc(C#N)cc1	USP30 inh 31
Cc1ccc(C(=O)C(C)OC(=O)c2cc3ccccc3oc2=O)cc1 (stereo not drawn)	USP17 block 47.4 (no result: USP28 block, USP30 inh)
COc1ccc(NC(=O)CSc2n[nH]c(C(C)C)n2)c(OC)c1	none
CC1CCCN(S(=O)(=O)c2ccc(-n3cnc(C(=O)N4CCCC4)c3)nc2)C1 (stereo not drawn)	USP30 inh 46
CCOC(=O)N1CCN(C(=O)c2cccc(N3C(=O)C(C)(C)CS3(=O)=O)c2)CC1	none
COc1ccc(Cc2nnc(Nc3ccc(F)cc3)[nH]c2=O)cc1OC	USP30 inh 35

Assay outcomes: PubChem, Buhrlage Lab, Dana-Farber Cancer Institute and Novartis Institutes for BioMedical Research (Cambridge, Mass)
